D1 ag – activates the human D1 dopamine receptor; P21728; HEK293 T-REx D1 cells, calcium flux, agonist mode; activation, % at 2 µM; 360,000 compounds, 1% hits; in the data active = activation above about 30%
Target sequence (P21728 whole entry, looked up): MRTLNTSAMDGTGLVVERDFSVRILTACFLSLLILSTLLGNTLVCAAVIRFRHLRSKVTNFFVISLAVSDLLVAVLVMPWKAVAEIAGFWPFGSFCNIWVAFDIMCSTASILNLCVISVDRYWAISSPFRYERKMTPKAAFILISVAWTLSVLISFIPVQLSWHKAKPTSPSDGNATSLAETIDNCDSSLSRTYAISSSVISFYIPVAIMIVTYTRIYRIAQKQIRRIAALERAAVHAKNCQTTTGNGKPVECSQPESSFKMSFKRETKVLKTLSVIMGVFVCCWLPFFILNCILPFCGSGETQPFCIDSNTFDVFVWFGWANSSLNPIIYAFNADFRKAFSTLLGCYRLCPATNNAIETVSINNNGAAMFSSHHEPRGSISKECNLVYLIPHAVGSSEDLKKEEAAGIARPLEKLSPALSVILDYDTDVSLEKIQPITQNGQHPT
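Agonism was scored from calcium flux recorded over 180 s (1 read/s) after pintool compound addition, following a 10-cycle baseline. Cells were inducible force-coupled HEK293 TREx D1, plated overnight at 30 C and loaded with no-wash calcium dye.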
DRD3 antagonist – D3 dopamine receptor (human) antagonism | D3R cells, DiscoveRx beta-arrestin luminescence, antagonist mode; active compounds read low | P35462 | 360,000 compounds, 2.5% hits | max response, negative = inhibition, %; in the data active = max response below about -50%; inconclusive = no clear call, values can overlap the other calls
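Cells expressing the human receptor were seeded at 1500 cells/well, incubated overnight at 37 degrees C in 5% CO2, then exposed to library compounds with dopamine controls for 90 minutes at 37 degrees C before luminescent detection.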
D1 potentiator – potentiators of human D1 dopamine receptor. P21728. HEK293 TREx D1 cells, calcium flux, dopamine EC20 potentiation. potentiation, % at 10 µM. 360,000 compounds, 0.036% hits; in the data active = potentiation above about 30%
D3 ag – activates the human D3 dopamine receptor | P35462 | D3R DiscoveRx beta-arrestin cells, luminescence, 90 min | max activation, % | 410,000 compounds, 0.58% hits | AID 652048; in the data active = max activation above about 30%
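Agonist-mode cell screen: cells plated at 1500/well and incubated overnight at 37 °C, then exposed to library compounds for 90 min at 37 °C. Detection reagent was added for 30–60 min at room temperature, and luminescence was read.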
D1 antag – blocks dopamine activation of the human D1 receptor; P21728; HEK293 TREx D1 cells, calcium flux, dopamine EC80; active compounds read low; activity change, negative = inhibition, % at 10 µM; 360,000 compounds, 3.2% hits; AID 504652; in the data active = activity change below about -30%
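Kinetic fluorescence of a calcium dye serves as the read-out. D1-expressing Hek293 Trex cells, induced overnight at 30 C, are exposed to compound for 180 s before an EC80 dopamine addition, then read 180 s further.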
Large screens that a line does not name were inactive. A selection: hits, their analogues and other compounds. The true share with any hit is near 6%.

COc1ccc(OC)c2sc(N3CCN(C(=O)c4ccc5c(c4)CCCC5)CC3)nc12	none (no result: DRD3 antagonist, D1 antag)
C=CCn1c(CSc2ccccc2[N+](=O)[O-])n[nH]c1=S	none
O=C(NNc1ncc(C(F)(F)F)cc1Cl)c1ccc(Cl)c(Cl)c1	none
Cc1nc(N2CCOCC2)c2c(C(=O)N(C)Cc3ccccc3)c(C)oc2n1	none (no result: DRD3 antagonist)
CN1CCN(Cc2nc(Cc3ccccc3)no2)CC1c1ccccc1 (configuration not stated)	none
CCOc1cc(C#N)c(NC(=O)Cn2nnc(-c3ccc(C)cc3)n2)cc1OCC	none (no result: DRD3 antagonist)
O=C(Nc1ccc(F)c(F)c1)NC1CCCCC1	D1 antag -32
CCSc1nc(-c2ccc(Cl)cc2)nc2c1Cc1c(CO)cnc(C)c1O2	none (no result: DRD3 antagonist)
CCN(CC(=O)Nc1sc2c(c1C#N)CCC(C)C2)Cc1nc2ccccc2c(=O)[nH]1 (configuration not stated)	D1 antag -61
Cc1cc(Cl)ccc1NC(=O)C1CCN(c2nnc(-n3c(C)ccc3C)s2)CC1	none (no result: DRD3 antagonist)
O=C1c2cccc3c(O)ccc(c23)C(=O)N1c1ccc(Cl)cc1	D1 ag 470.1
CCOc1ccc(NC(=O)c2ccc(F)cc2F)cc1	DRD3 antagonist -65 (no result: D1 ag, D1 potentiator, D1 antag)
CSc1cccc(NC(=O)C2CCCN(S(=O)(=O)c3ccc4c(c3)CCCN4C(C)=O)C2)c1 (configuration not stated)	D1 antag -32 (no result: DRD3 antagonist)
COc1ccc(C(NC(=O)C2CCN(CCc3ccccc3)CC2)c2ccccn2)cc1 (configuration not stated)	DRD3 antagonist -75.4 (no result: D1 ag, D1 potentiator, D1 antag)
CCCOc1cccc(C(=O)Nc2ccc(-c3nc4ccccc4o3)cc2)c1	none (no result: DRD3 antagonist)
CC[C@H](C)/C=C(C)/C=C/C1=CC2=CC(=O)[C@]3(C)OC(=O)[C@@H](C(C)=O)[C@@H]3C2=CO1	D1 ag 42
CC(C(=O)Nc1ccc([N+](=O)[O-])cc1)N1CCN(C/C=C/c2ccccc2)CC1 (configuration not stated)	DRD3 antagonist inconclusive, D1 antag -45
COc1ccc(OC)c(/C=C/C(=O)Nc2ccc(C(=O)OCCC(C)C)cc2)c1	none (no result: DRD3 antagonist)
CC(C)[C@H](NC(=O)c1ccccc1Br)C(=O)OCc1nc2ccsc2c(=O)[nH]1	D1 antag -30.2
CN(C)c1ccc(/C=C(\C#N)c2nc3ccccc3c(=O)[nH]2)cc1	D1 ag 96.9 (no result: DRD3 antagonist)
Cc1ccc(-n2nc(C(=O)N3CCC(C)CC3)c(=O)n(C)c2=O)cc1	none (no result: DRD3 antagonist)
COc1ccccc1NC(=O)NC1CCCc2ccccc21 (configuration not stated)	none
CCOc1ccc2[nH]c(=O)c(CN(CC3CCCN3CC)C(=O)NCc3ccccc3)cc2c1 (configuration not stated)	D1 antag -50.3
O=C(Cn1c(=O)oc2cc(S(=O)(=O)N3CCCCCC3)ccc21)Nc1cccc(C(F)(F)F)c1	none (no result: DRD3 antagonist)
COc1cc(C2NC(=O)C(C#N)=C(S)N2c2ccc(C)cc2)ccc1OC(C)C (configuration not stated)	DRD3 antagonist -68 (no result: D1 antag)
COc1ccc(CC2(C)OC(c3ccccc3)=NN2C(C)=O)cc1 (configuration not stated)	D1 antag -42
COc1ccc(/C=N/NC(=O)c2cccc(OC(F)(F)C(F)F)c2)cc1O	DRD3 antagonist -76
CCn1c(NC2CCCCC2)nc2ccccc21	DRD3 antagonist inconclusive, D1 antag -34
Cc1ccc(C(O)c2ncc(-c3ccc4ccccc4c3)[nH]2)cc1 (configuration not stated)	none (no result: D1 ag, D1 potentiator, D1 antag)
Cc1nc(-c2ccc(C)c(N3CCN(C(=O)Nc4cccc(Cl)c4C)CC3)c2)no1	none (no result: DRD3 antagonist)
CCc1cn(C2CC(O)C(CO)O2)c(=O)[nH]c1=O (configuration not stated)	D1 antag -35
CCNCCC(=O)N1c2ccccc2Sc2ccc(C(F)(F)F)cc21	DRD3 antagonist -70
Cc1cc(C(=O)NCc2cccc(Cl)c2)c2ccccc2n1	D1 antag -33
Cc1nn(-c2ccc(F)cc2F)c2c1-c1nc(N3CCCC3)ncc1CC2	D1 antag -42
COc1ccc(CSCC(=O)N/N=C/c2ccc(OCC(=O)N3CCCCC3)cc2)cc1	DRD3 antagonist -56
O=C(c1ccco1)N1CCN(S(=O)(=O)c2ccc([N+](=O)[O-])cc2)CC1	D1 antag -34
CCN1CCN(c2c(S(=O)(=O)c3ccccc3)cnc3ccc(Cl)cc23)CC1	none (no result: DRD3 antagonist)
CCCCN1C(=O)/C(=C/C=C2\N(C)c3ccccc3C2(C)C)SC1=S	D1 ag 67 (no result: DRD3 antagonist, D3 ag)
COc1cc(CNn2cnnc2)ccc1OCC(=O)NC(C)(C)C	D1 antag -79
CC(=O)c1c(C)[nH]c(C(=O)CN2C(=O)NC(C)(c3ccc4c(c3)OCO4)C2=O)c1C (configuration not stated)	none
C#CCOCCOCCOCCNc1nc(N2CCOCC2)nc(N2CCN(C(=O)CCCCCCCCCCNC(=O)Cn3cc(CCCCCN)nn3)CC2)n1	none
COc1ccc(-c2nnc(SCC(=O)Nc3cc(OC)ccc3OC)nc2-c2ccc(OC)cc2)cc1	none (no result: DRD3 antagonist)
COCc1cc(C)nc2sc3c(c12)NC(c1ccc(O)cc1)N(c1ccc(C)cc1)C3=O (configuration not stated)	none (no result: DRD3 antagonist)
CC(C)c1nn2c(=O)cc(COC(=O)c3ccc(NC(=O)COc4ccccc4)cc3)nc2s1	none (no result: DRD3 antagonist)
CCOC(=O)c1c(NC(=O)c2ccc(S(=O)(=O)N(C)C3CCCCC3)cc2)sc2c1CCN(C(C)C)C2	D1 ag 56 (no result: DRD3 antagonist)
N#Cc1nc(/C=C/c2ccc(F)cc2)oc1N1CCCCCC1	none (no result: DRD3 antagonist)
O=C(c1ccc2c3c(cccc13)CC2)C1CCCN(Cc2ccccn2)C1 (configuration not stated)	DRD3 antagonist -51
CCOCCCNC(=O)c1cnc2sc(N3CCCCCC3)nn2c1=O	D1 antag -31 (no result: DRD3 antagonist)
O=C(NC(=S)N1CCCCCC1)c1ccccc1	none
O=C(CC1CCCCC1)OCn1nnc2ccccc2c1=O	none
COc1cc(NC(=O)c2nnn(CC(=O)Nc3cc(C)ccc3C)c2N)cc(OC)c1	none (no result: DRD3 antagonist)
CCOC(=O)/C=C(\C)Sc1cc(=O)oc2ccccc12	none
COc1ccc(-c2n[nH]c(=S)n2C2CCCCC2)cc1	none
OCC1CCCN(c2nc(CN3CCCCC3)nc3scc(-c4ccccc4)c23)C1 (configuration not stated)	none
CCOc1cc(CNCCc2ccc(S(N)(=O)=O)cc2)ccc1OCc1ccccc1	D1 ag 35, DRD3 antagonist inconclusive, D1 antag -45
CCc1cccc(C)c1NC(=O)Cn1ccn(-c2ccc(F)cc2)c(=O)c1=O	none (no result: DRD3 antagonist)
CC(=O)c1ccc(N2CCN(C(=O)C3CCN(C(=O)Nc4ccccc4)CC3)CC2)cc1	none
O=C(CCN1CCN(Cc2ccccc2)CC1)Nc1ccccc1Cl	none
Cc1ccc(-n2c(SCc3ccccc3)nc3c([nH]c4ccccc43)c2=O)cc1	D1 antag -33 (no result: DRD3 antagonist)
CCOc1ccc(S(=O)(=O)Nc2cccc(N(C)S(C)(=O)=O)c2)cc1	D1 antag -39
COc1ccc(-c2cc3cccc(OC)c3oc2=O)cc1	none
CCCOc1ccc(CCC(=O)N/N=C/c2ccncc2)cc1	D1 antag -36
COc1ccc(C)cc1NC(=O)c1cc(S(=O)(=O)NC2CCCCCC2)ccc1F	none (no result: DRD3 antagonist)
Cc1ccc(Cn2cc(C(=O)c3ccc4c(c3)OCO4)c(=O)c3cc(C)ccc32)cc1	none (no result: DRD3 antagonist)
CC(C)NC(=O)c1ccc2c(c1)nc1n2CCCCC1	none (no result: DRD3 antagonist)
